# Compounds with a hit are over-represented: about 1.4% of the library has one in this group of screens.
# MbtI inh – inhibitors of Mycobacterium tuberculosis siderophore enzyme MbtI. P9WFX0. purified MbtI enzyme, fluorescence intensity read-out. inhibition, % (concentration not given with the values). 0.89% of 100,000 active. AID 493033; in the data active = inhibition mostly above about 56%, no sharp cut-off; inactive = mostly below about 77%
# Target sequence (P9WFX0 whole entry, looked up): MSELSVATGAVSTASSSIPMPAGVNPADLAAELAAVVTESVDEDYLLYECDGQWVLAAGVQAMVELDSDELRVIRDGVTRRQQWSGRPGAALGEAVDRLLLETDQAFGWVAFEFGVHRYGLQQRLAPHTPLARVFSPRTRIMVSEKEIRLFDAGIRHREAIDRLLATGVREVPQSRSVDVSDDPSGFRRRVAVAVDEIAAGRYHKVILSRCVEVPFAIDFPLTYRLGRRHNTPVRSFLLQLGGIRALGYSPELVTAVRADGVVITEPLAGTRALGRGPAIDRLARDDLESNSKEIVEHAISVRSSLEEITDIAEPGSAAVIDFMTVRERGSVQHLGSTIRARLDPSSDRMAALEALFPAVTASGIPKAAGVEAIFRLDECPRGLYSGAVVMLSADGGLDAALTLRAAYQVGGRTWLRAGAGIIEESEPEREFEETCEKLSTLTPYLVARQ
# Polio RdRp inh – poliovirus RNA polymerase inhibition; P03300; poliovirus polymerase elongation, fluorescence polarization; active compounds read low; 0.66% of 150,000 active; % elongation, % (compound at 16.7 µg/mL); AID 588519; in the data active = % elongation below about 90%
# Mtb MenB inh – Mtb MenB enzyme inhibition. inhibition, % (concentration not given with the values). AID 540299. 0.43% of 100,000 active. MenB enzyme assay, absorbance read-out. P9WNP5; in the data active = inhibition above about 21%, passing the limit was not always enough
# AID504770 – growth inhibitors of E. coli YBA685 in a screen for V. cholerae RctB (chromosome II replication) inhibitors. E. coli YBA685 rctB-dependent plasmid, OD600 growth, 3 h; active compounds read low. z-score (test concentration not listed). 0.27% of 130,000 active; in the data active = z-score below about -2, passing the limit was not always enough
# * marks the source's active call; other numbers are inactive results; / = not tested or not shown.
SMILES,MbtI inh,Polio RdRp inh,Mtb MenB inh,AID504770
O=C1CC(N2CCOCC2)C(=O)N1 (stereo unspecified),-5.4,102.0,-23.9,2.15
O=C(O)C1CSC(c2cccnc2)=N1 (stereo unspecified),1.6,/,/,1.5
O=C(O)C1CCN(c2ncnc3sccc23)CC1,-7.5,103.0,0.5,0.55
O=c1cc(O)c2ccccc2[nH]1,55.2,101.0,-154.7,-0.85
Cc1ccc(-c2csc(-c3nnn(-c4cccc(Cl)c4)c3N)n2)cc1,20.2,100.0,15.9,2.35
CCN(CC)/N=N/c1[nH]nc2nc(C)cc(C)c12,/,109.0,-19.4,-7.55*
O=C(CCCc1ccccc1)Nc1scc2c(=O)oc3ccccc3c12,/,79.0*,8.5,1.3
CSc1c(CC(=O)NN)n(C)c2ccccc12,/,99.0,-18.6,-0.75
O=C1CCCC2=C1C(c1ccc(Cl)cc1)n1c(s/c(=C\c3cccnc3)c1=O)=N2 (stereo unspecified),0.5,107.0,4.5,-0.45
CC1CCN(S(=O)(=O)c2ccc3[nH]c(=O)cc(C(=O)NCCCN4CCOCC4)c3c2)CC1,22.0,99.0,-9.7,-0.4
CCOc1ccc(OCCCCN(C)C)cc1,1.4,101.0,-29.5,0.2
CCS(=O)(=O)C1=NSC2=NC(=O)/C(=C\c3ccco3)C(=N)N21,34.8,72.0*,-40.8,-0.45
O=C(Cc1coc2cc(O)ccc12)OCC(=O)c1ccc2[nH]c(=O)[nH]c2c1,-6.7,72.0*,-12.2,-0.35
CN(C(=O)C1CCCN(S(=O)(=O)c2cccc3nsnc23)C1)c1ccc(Br)cc1 (stereo unspecified),-3.5,101.0,-7.8,-0.45
CCCCNS(=O)(=O)c1ccc2[nH]c(=S)[nH]c2c1,87.3,88.0*,-22.9,-0.15
CC(C#N)(NC(=O)CSc1nnc(-c2ccc(Br)cc2)n1C1CCCCC1)C1CC1 (stereo unspecified),-9.4,99.0,-15.0,-0.6
CCn1cc(C(=O)O)c(=O)c2cc(F)c(N3CCN(C(C)=O)CC3)cc21,107.2,109.0,-10.5,-3.05*
COC1=CC(=O)C(C)=CC1=O,/,/,/,-3.15*
COC(=O)c1cnc(NN2C(=O)C=C(C)C2=O)nc1C(F)(F)F,52.9*,97.0,-1.5,-0.55
CCCCNC(=O)CCC(=O)NNc1nc2ccccc2c2nc(-c3ccccc3)nn12,/,106.0,/,/
Cc1ccc(N=C2NN=C(c3ccccc3)C(C(=O)Nc3ccc4c(c3)OCO4)S2)cc1 (stereo unspecified),39.4,85.0*,-7.1,1.05
O=C(O)c1cccc(S(=O)(=O)N2CCCCC2)c1,-13.9,99.0,-54.5,-0.6
Cc1cc(C)c(N=Cc2sccc2C)c(C)c1,/,97.0,0.5,-0.35
CN(C)c1nc(Nc2ccccc2)nc(N(C)C)n1,5.3,99.0,33.8,-0.5
O=C(Cn1cnc2c(oc3ccccc32)c1=O)Oc1ccccc1Cl,11.7,60.0*,-18.8,-0.5
SMILES,MbtI inh,Polio RdRp inh,Mtb MenB inh,AID504770
CCc1cc(=O)oc2c(C)c3occ(-c4ccc(Cl)cc4)c3cc12,23.6,102.0,7.8,0.7
Cc1nc(Cc2nnc(SCC(=O)NCC34CC5CC(CC(C5)C3)C4)o2)cs1,2.5,108.0,-17.3,-2.85*
C=CCn1c(C)cc(C(=O)CSc2nnc3ccccn23)c1C,-1.6,103.0,/,0.2
c1ccc(CN2CCCC(c3ccccc3)C2)cc1 (stereo unspecified),-10.9,/,/,-0.6
CCN(C(=O)NC1(C(F)(F)F)Oc2ccc(Cl)cc2O1)C1CCCCC1 (stereo unspecified),70.9*,100.0,-20.2,0.2
O=C(COC(=O)C1CCC1)Nc1ccc(F)cc1,-18.5,103.0,/,0.5
CCOC(=O)c1cc2c(N3CCOCC3)nccc2nc1C(F)(F)F,/,/,/,-0.8
CN(C)CCCN1C(=O)C(=O)/C(=C(/O)c2ccc(S(=O)(=O)N(C)C)cc2)C1c1ccccc1 (stereo unspecified),7.8,101.0,4.6,-0.05
O=C(Nc1ccccc1)c1nnn(Cc2ccccc2)c1NC(=O)C(F)(F)F,/,89.0*,-14.4,-1.1
CCCCN(CC)CCCNC(=O)c1cc2c(-c3ccc(OC)c(OC)c3)nn(C)c2s1,/,80.0*,/,/
COc1cccc2c(C)cc(=O)[nH]c12,-3.7,104.0,/,1.8
COC(=O)c1cc(N2C(=O)C3C4C=CC(C)(O4)C3C2=O)ccc1Cl (stereo unspecified),81.2*,104.0,-6.8,-0.55
CN(C)C(=O)CSCc1c(Cl)cccc1Cl,4.0,34.0*,-8.7,0.4
COc1ccc(CCNC(=O)Cn2cnc3c(cnn3-c3ccccc3)c2=O)cc1OC,/,/,/,-3.6*
CCn1cc2c(n1)-c1c(oc(C(=O)Nc3ccc(Br)cc3F)c1C)CC2,/,53.0*,/,/
COc1c(O)cc2c(c1O)C1OC(CO)C(O)C(O)C1OC2=O (stereo unspecified),2.9,99.0,43.0*,/
Cc1ccc(N2C(=O)CC(NCc3ccc(S(N)(=O)=O)cc3)C2=O)cc1Cl (stereo unspecified),5.6,99.0,-20.8,1.4
O=c1/c(=C\c2ccncc2)sc2nc3ccccc3n12,/,63.0*,-34.1,-0.4
O=S(=O)(c1ccc(I)cc1)N1CCCCCC1,1.1,102.0,-19.4,-1.05
CN(C)c1ccc(NC(=O)c2ccccn2)cc1,11.1,99.0,-31.6,0
Cc1ccc(N(O)S(=O)(=O)c2ccc(C)cc2)cc1,64.9*,107.0,18.5,-0.95
CSc1ccc(C2C3=C(CCCC3=O)Nc3ccc4ccccc4c32)cc1 (stereo unspecified),/,101.0,-43.7,1.4
CC(C(=O)Nc1ccc(F)cc1)n1nnc2ccccc2c1=O (stereo unspecified),-13.1,100.0,-10.3,-0.5
Clc1cccc(CNCc2cccs2)c1,1.3,102.0,37.5*,0.8
COC(=O)NCCSc1nnnn1-c1ccccc1,7.7,101.0,30.7*,1.9
SMILES,MbtI inh,Polio RdRp inh,Mtb MenB inh,AID504770
CN(C)C(Cc1ccccc1)C(=O)C(C)(C)C (stereo unspecified),-3.1,104.0,1.4,0.65
N#C/C(=C(/O)CSc1n[nH]c(=O)[nH]c1=O)c1nc2ccccc2[nH]1,77.3*,105.0,1.3,-0.8
CC1Sc2nnc(C(C)(C)C)n2N=C1c1ccc(Cl)cc1 (stereo unspecified),92.5,76.0*,-1.2,1.35
CCOC(=O)C1CCCN(C(=O)c2ccc3c(c2)C(=O)N(Cc2ccco2)C3=O)C1 (stereo unspecified),-15.1,103.0,-12.8,-0.55
CCOc1ccc(N2C(=O)CC(Sc3nccc(C)n3)C2=O)cc1 (stereo unspecified),31.9,104.0,-9.9,-0.4
CCN(CC)C(=S)C(=O)Nc1cc(C(F)(F)F)cc(C(F)(F)F)c1,/,86.0*,-26.4,0.7
O=C1OC(c2cccs2)=N/C1=C\c1cccc(F)c1,95.1,88.0*,/,-0.2
Nc1c(C(=O)Nc2ccccc2)nnn1Cc1ccccc1,-39.8,98.0,-6.4,0.1
CC(NS(=O)(=O)c1ccc(Br)cc1)C(=O)NCc1ccco1 (stereo unspecified),12.1,100.0,37.2*,0.95
O=C(Nc1ccc(N2CCCCS2(=O)=O)cc1)c1ccccc1,-13.6,105.0,-16.7,-1.45
COC(=O)CN(C)c1nnc(N)s1,96.2*,91.0,-4.8,-0.75
C=Cc1ccc(C=C)cc1,72.1*,64.0*,22.9,-0.65
COc1cccc(NC(=O)Cc2ccc(NC(=O)N3CCCCc4ccccc43)cc2)c1,/,104.0,/,/
O=C(O)C1C2C=CC(C2)C1C(=O)N1CCN(Cc2ccccc2)CC1 (stereo unspecified),-1.1,80.0*,-28.2,0.05
O=C(O)c1ccccc1N1Cc2ccccc2C1=O,/,/,/,0.4

# Bioassay records (PubChem BioAssay)
